Screening data: PubChem, National Center for Advancing Translational Sciences (NCATS)
PI5P4K alpha inh: qHTS for Inhibitors of phosphatidylinositol 5-phosphate 4-kinase (PI5P4K); PI5P4Kalpha enzyme, ADP-Glo luminescence, 60 min; hits give low values; max response, %; hit rate 1.2% among 330,000; Phosphatidylinositol 5-phosphate 4-kinase type-2 alpha (Homo sapiens), P48426; AID 652105, 2013; active = max response of -50% or lower; inconclusive = between -30% and -50%; inactive = -30% or higher; note: value at the top dose of about 77 µM; % is set by controls: 0 for no effect and ±100 for the full control effect
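PI5P4Kalpha ADP-Glo assay; 5 microM ATP final; 60 min RT reaction; HEPES pH 7.4/EGTA/CHAPS, 5% DMSO; controls lacking substrate or enzyme; luminescent end-point.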
BAZ2B inh: qHTS Assay for Inhibitors of BAZ2B | Bromodomain adjacent to zinc finger domain protein 2B (Homo sapiens), Q9UIF8 | AlphaScreen BAZ2B-H3K14Ac peptide displacement | Potency, µM (top dose mostly 114 µM), for inactives: at the highest dose activity change, negative = inhibition, usual class: inhibitors | hit rate 4.4% among 360,000 | AID 504333, 2011; note: potency is the fitted concentration of half-maximal effect; % is set by controls: 0 for no effect and ±100 for the full control effect; nearly all actives have a fitted effect of over 60% in size
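In this displacement format the biotinylated H3(5-23) peptide acetylated at Lys14 serves as ligand at 50 nM, with BAZ2B at 50 nM in PBS pH 7.4 containing 0.01% Tween-20. Donor and acceptor beads are 10 ug/mL final.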
JMJD2A Tudor inh: qHTS Assay for Inhibitors of JMJD2A-Tudor Domain; Lysine-specific demethylase 4A (Homo sapiens), O75164; AlphaScreen JMJD2A-Tudor / H3K4me3 peptide binding; Potency, µM (series often up to 114 µM), for inactives: at the top dose activity change, negative = inhibition, most hits filed as inhibitors; hit rate 4.4% among 390,000; AID 504339, 2011; note: potency is the fitted concentration of half-maximal effect; % is set by controls: 0 for no effect and ±100 for the full control effect; nearly all actives have a fitted effect of over 50% in size
Target sequence (O75164 whole entry, looked up, the tested form may be a part): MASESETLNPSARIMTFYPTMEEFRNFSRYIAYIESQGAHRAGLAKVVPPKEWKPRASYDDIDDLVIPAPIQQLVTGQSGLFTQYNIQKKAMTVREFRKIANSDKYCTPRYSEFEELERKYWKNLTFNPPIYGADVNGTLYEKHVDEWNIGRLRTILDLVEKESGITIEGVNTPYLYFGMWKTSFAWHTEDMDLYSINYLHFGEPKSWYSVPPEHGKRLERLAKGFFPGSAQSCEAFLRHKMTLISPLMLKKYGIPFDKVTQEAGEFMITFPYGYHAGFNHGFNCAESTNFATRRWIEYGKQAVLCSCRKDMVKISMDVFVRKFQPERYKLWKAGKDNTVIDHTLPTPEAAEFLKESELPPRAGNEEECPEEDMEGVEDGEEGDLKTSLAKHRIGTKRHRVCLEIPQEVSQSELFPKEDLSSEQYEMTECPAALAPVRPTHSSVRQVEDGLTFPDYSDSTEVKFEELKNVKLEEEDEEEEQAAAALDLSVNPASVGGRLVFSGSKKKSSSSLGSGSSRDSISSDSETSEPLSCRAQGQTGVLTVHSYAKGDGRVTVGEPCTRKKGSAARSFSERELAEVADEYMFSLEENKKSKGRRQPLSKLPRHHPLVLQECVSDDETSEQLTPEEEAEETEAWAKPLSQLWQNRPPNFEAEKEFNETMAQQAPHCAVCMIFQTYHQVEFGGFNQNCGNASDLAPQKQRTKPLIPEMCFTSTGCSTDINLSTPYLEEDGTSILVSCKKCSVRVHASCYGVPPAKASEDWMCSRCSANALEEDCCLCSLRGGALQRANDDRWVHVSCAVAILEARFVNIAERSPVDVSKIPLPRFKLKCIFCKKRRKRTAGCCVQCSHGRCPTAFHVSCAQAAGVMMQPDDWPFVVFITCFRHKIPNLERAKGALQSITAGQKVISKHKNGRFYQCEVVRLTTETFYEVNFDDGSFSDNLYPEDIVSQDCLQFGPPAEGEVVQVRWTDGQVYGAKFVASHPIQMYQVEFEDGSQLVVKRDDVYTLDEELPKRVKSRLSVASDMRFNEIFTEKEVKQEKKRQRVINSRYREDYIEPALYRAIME
HP1b binding inh: HTS for Inhibitors of HP1-beta Chromodomain Interactions with Methylated Histone Tails. Chromobox protein homolog 1 (Homo sapiens), P83916. AlphaScreen HP1-beta / biotin-H3K9me3 peptide binding. Potency, µM (highest dose often 114 µM), without a hit: at the top dose activity change, negative = inhibition, hits mostly inhibitors. hit rate 0.56% among 390,000; note: potency is the fitted concentration of half-maximal effect; nearly all actives have a fitted effect of over 70% in size
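Compound inhibition of the preformed complex between 50 nM HP1-beta and 50 nM biotinylated H3K9me3 peptide was read by AlphaScreen. Buffer was PBS pH 7.4 with 0.01% Tween-20. Incubations ran 30 min at room temperature, with 10 ug/mL donor/acceptor beads.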
G9a block: qHTS Assay for Inhibitors of Histone Lysine Methyltransferase G9a. Histone-lysine N-methyltransferase EHMT2 (Homo sapiens), Q96KQ7. G9a H3K9 monomethylation, AlphaScreen, 2 h. Potency, µM (series often up to 102 µM), for inactives: at the top dose activity, negative = inhibition, hits mostly inhibitors. hit rate 8.8% among 350,000; note: potency is the fitted concentration of half-maximal effect; % is set by controls: 0 for no effect and ±100 for the full control effect; nearly all actives have a fitted effect of over 75% in size
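Quantitative HTS format: methyltransferase activity on a biotin-tagged H3K9 peptide is measured by AlphaScreen, using a rabbit anti-monomethyl-H3K9 antibody with streptavidin donor and anti-IgG acceptor beads. Final levels are 20 nM enzyme, 500 nM peptide, 20 uM SAM; 2 h RT.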
L3MBTL1 block: qHTS Assay for the Inhibitors of L3MBTL1. AID 485360, 2010. Potency, µM (highest dose often 57.1 µM), for inactives: at the highest dose activity, negative = inhibition, hits mostly inhibitors. hit rate 0.66% among 230,000. AlphaScreen L3MBTL1–H3K9me1 peptide binding; note: potency is the fitted concentration of half-maximal effect; % is set by controls: 0 for no effect and ±100 for the full control effect; nearly all actives have a fitted effect of over 60% in size
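AlphaScreen assay: L3MBTL1 (50 nM final) was preincubated 30 min at room temperature with biotinylated H3(1-15)K9me1 peptide (75 nM final), then 30 min with library compounds; streptavidin donor and nickel chelate acceptor beads (10 ug/mL final) added, 30 min dark.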
* marks the source's active call; other numbers are inactive results; ? = inconclusive; . = no result given; [ ] = another dose, or the depositor's remark. Compounds with a hit are over-represented: about 11% of the library has one in this group of screens. Unless noted, calls come from the whole dose curve; as a rule, active = well fitted inhibition curve with a large enough effect; inconclusive = small, poorly fitted or top-dose-only effect; inactive = no such curve, though single readings can be large or run the other way.

SMILES	PI5P4K alpha inh	BAZ2B inh	JMJD2A Tudor inh	HP1b binding inh	G9a block	L3MBTL1 block
Cc1ccc(CNC(=O)c2cc3c(=O)n4cccc(C)c4nc3s2)cc1	.	?	-13.7%	28.5%	-6.0%[59 µM]	.
CCCCS(=O)(=O)c1oc(-c2cccs2)nc1S(=O)(=O)c1ccc(F)cc1	.	-2.2%	-12.8%	42.0%	?	.
C#CCOCCOCCOCCNc1nc(N2CCN(C(=O)[C@H]([C@@H](C)CC)n3cc([C@@H](N)CO)nn3)CC2)nc(N2CCN(C(=O)[C@H](Cc3cc4ccccc4[nH]3)n3cc([C@@H](N)Cc4ccc(O)cc4)nn3)CC2)n1	.	14.1µM*	.	.	?	.
COc1ccc(S(=O)(=O)C(C#N)c2nc3ccccc3nc2N2CCCC(C)C2)cc1 (centres undefined)	-2.4	44.7µM*	?	?	?	-21.9%
COc1ccc(CCNc2ncnc3nc[nH]c23)cc1	.	.	-2.1%	28.7%	.	.
Cc1ccc(C(=O)CSc2nnc3ccc4ccccc4n23)cc1	.	-12.1%	2.6%	56.1%	-27.5%[59 µM]	.
CC(=O)Nc1ccc(S(=O)(=O)N(Cc2ccco2)Cc2cc3ccccc3[nH]c2=O)cc1	0.2	-30.6%	-18.3%	55.0%	35.5µM*	.
O=C(NCc1ccccn1)C1CC(c2ccc(F)cc2)=NO1 (centres undefined)	.	11.8%	-5.3%	19.7%	19.7%[59 µM]	.
Cc1cccc(N(CC(=O)NC(C)c2ccccc2)S(=O)(=O)c2ccccc2)c1C (centres undefined)	.	-1.8%	-14.9%	18.5%	-46.7%[59 µM]	.
N#Cc1nc(-c2ccc(COc3ccc(Cl)cc3)o2)oc1N1CCC(C(N)=O)CC1	.	?	-21.9%	11.9%	8.91µM*	.
Fc1ccc(CSc2nncn3c2cc2occc23)c(Cl)c1	.	?	-30.4%	-3.0%	?	.
CCC(C)C(=O)Nc1nnc(CCc2ccccc2)s1 (centres undefined)	-24.3	33.2%	70.8µM*	4.1%	.	37.5%
CC(C)=N/N=C(\N)SCc1ccccc1	0.5	79.4µM*	-19.4%	33.0%	7.94µM*	.
CC(NCc1ccco1)C(=O)N1CCc2ccccc2C1 (centres undefined)	.	56.2µM*	11.2µM*	?	?	4.5%[11.4 µM]
CCOC(=O)CSc1nnc(CNc2ccc(Cl)cc2)n1Cc1ccccc1	-4.8	8.3%	-24.8%	13.6%	-14.5%[59 µM]	-5.5%
NS(=O)(=O)c1ccc(N/C=C\C(=O)c2ccc3ccccc3c2)cc1	-4.1	?	-24.7%	27.3%	8.91µM*	2.4%
S=C(NCCCn1ccnc1)Nc1cccc(Cl)c1	0.3	44.7µM*	-12.4%	42.2%	79.4µM*	-3.6%
CCN(c1ccccc1)S(=O)(=O)c1ccc(C(=O)Nc2nnc(C3CC3)o2)cc1	-3.2	79.4µM*	-17.2%	15.4%	-24.8%	-2.3%
CCCc1ccc(C(=O)O)cc1	.	.	.	.	-2.0%[59 µM]	.
CCC(=O)n1nc(-c2ccco2)nc1N	5.3	-22.4%	-6.8%	7.8%	44.7µM*	-0.1%
O=[N+]([O-])c1ccc(-c2ccc(/C=N/n3cnnc3)o2)c(Br)c1	-4.6	?	?	3.6%	50.1µM*	-7.0%
Cn1cnnc1SCc1ccccc1	-4.4	12.6%	-19.0%	11.4%	1.26µM*	.
COCCSc1nnc(NS(=O)(=O)c2ccccc2)s1	-17.1	?	-6.2%	26.0%	28.2µM*	9.6%
O=C(c1ccc(F)cc1)C1CCN(CCn2c(=O)[nH]c3ccccc3c2=O)CC1	.	.	.	.	22.2%[59 µM]	.
COc1ccc(CCNC(=O)c2cc3c(=O)n4cccc(C)c4nc3s2)cc1OC	1.0	10.1%	-3.6%	16.2%	28.2µM*	.
Cc1ccc2c(=O)cc(C(=O)Nc3sc4c(c3C(N)=O)CCCC4)oc2c1	.	-5.0%	-13.9%	25.9%	-21.8%[59 µM]	.
CC(=O)NCc1ccc(C(=O)CSc2nnc(C3CC3)n2C2CC2)cc1	-13.3	-4.5%	22.4µM*	1.0%	?	4.6%
CCn1c(Cc2c(C)[nH]c3ccccc23)n[nH]c1=S	0.0	-34.7%	3.98µM*	14.8%	1.78µM*	-7.5%[11.4 µM]
